Source: PubChem BioAssay (NCATS)
Active and inactive are the calls of the source. The call rests on the fitted dose curve; in most records, active means well fitted curve in the direction sought with a large enough effect; inconclusive means small, poorly fitted or top-dose-only effect, or another doubt; inactive means no such curve, though single readings can be large or run the other way. Bridge positions count the residues as written; N and C are the ends. Square brackets hold non-standard residues; d marks the D form. Side chains are listed from the residue outwards. Peptide text beside a SMILES is read from it. * marks the point of attachment. Phg(4-OMe) = COc1ccc([C@H](N)C(=O)O)cc1; d(aIle) = CC[C@H](C)[C@@H](N)C(=O)O; d(aThr) = C[C@@H](O)[C@@H](N)C(=O)O; NMeF = CN[C@@H](Cc1ccccc1)C(=O)O; Isobutyryl = CC(C)C(=O)*

test: Inflammasome Signaling qHTS Counterscreen: IL-1-beta AlphaLISA counterscreen against the NCATS CANVASS Library (AID 1347381); settings: Purified IL-1beta AlphaLISA signal interference counterscreen; series mostly up to 57.5 µM; activity change, negative = inhibition: at the top concentration;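 further: cell-free check with purified IL-1β in medium and no THP-1 cells; 0% is about no effect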
Procedure, shortened: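 To flag interference with the AlphaLISA read-out, a known amount of purified IL-1-beta (4 pg) replaced cell supernatant. Detection used anti-IL-1-beta acceptor beads, biotinylated antibody and streptavidin donor beads at room temperature.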

Row | Compound | activity change, negative = inhibition
1 | Cc1occ2c1C(=O)c1c(cc(O)c(O)c1O)C2=O | -22.3% (inactive)
2 | O=C1CC2OCC=C3CN4C5CC3C2[C@@H]2N1c1ccccc1[C@]52C[C@@H]4C1=C[C@H]2C3CC4N(CC[C@@]45c4ccccc4N(C1=O)[C@@H]25)C/C3=C/CO (stereo partly drawn) | -10.5% (inactive)
3 | CCC(=O)CCCCC[C@@H]1NC(=O)[C@H]2CCCCN2C(=O)[C@H](C(C)C)NC(=O)[C@H](Cc2cn(OC)c3ccccc23)NC1=O | -19.4% (inactive)
4 | C/C(=C\[C@H](C)C(=O)CCCC1CC(=O)NC(=O)C1)[C@@H]1OC(=O)/C=C/CC/C=C/[C@H](O)[C@@H](O)[C@@H]1C | 2.33% (inactive)
5 | C/C=C(/C)c1c(Cl)c(O)c(C)c2c1Oc1c(Cl)c(O)c(Cl)c(C)c1C(=O)O2 | 7.92% (inactive)
6 | C=C[C@@]1(C)CC[C@@H]([C@H](C)C(=O)/C=C/C(C)(C)O)O1 | 2.02% (inactive)
7 | C=CC(CCCCC)C1C(=O)NC(=O)C1C(=O)C1C(/C=C/C)C=CC2CC(C(=O)O)CC(C)C21 (stereo not drawn) | 12.4% (inactive)
8 | C=C1CC[C@@H](O[C@H]2C[C@@](O)([C@H](C)NC(=O)c3[nH]c(C)c(Cl)c3Cl)[C@H](O)[C@@H](C)O2)[C@@H]2C=C[C@H](C)C(/C(O)=C3/C(=O)[C@H](C(C)C)N([C@@H]4O[C@H](C)[C@H](OC(N)=O)[C@H](OC(C)=O)[C@@H]4OC)C3=O)[C@@H]12 (stereo partly drawn) | 1.21% (inactive)
9 | COc1ccc([C@@H]2CC(=O)c3c(cc(O)c(C/C=C(\C)CCC=C(C)C)c3O)O2)cc1 | -7.89% [at 11.5 µM] (inactive)
10 | O=c1cc(-c2ccc(O)c(O)c2)oc2cc(O[C@@H]3O[C@H](CO)[C@@H](O)[C@H](O)[C@H]3O)cc(O)c12 | -15.9% (inactive)
11 | CC[C@H](C)[C@H]1NC(=O)[C@@H](NC(=O)C(C)C)[C@@H](C)OC(=O)[C@H](COC(=O)CNC(C)=O)NC(=O)[C@@H]([C@@H](C)O)NC(=O)[C@H](Cc2ccccc2)N(C)C(=O)[C@H](c2ccc(OC)cc2)NC1=O (Isobutyryl-T[d(aIle)][Phg(4-OMe)][NMeF][d(aThr)]S([Gly-Ac]); ester 1-C) | 4.45% (inactive)
12 | C[n+]1cc2cc(C(N)=O)[nH]c3c(=N)c(Cl)c(N)c1c23 | 3.48% (inactive)
13 | C/C1=C/[C@@H](C)[C@H](O)[C@@H](O)/C=C/CC/C=C/C(=O)O[C@@H]1[C@H](C)C(=O)CCCC1CC(=O)NC(=O)C1 | 4.18% (inactive)
14 | CC(=O)Oc1cc2c(c(OC(C)=O)c1C1CCc3cc(Cl)c(Cl)n31)C(=O)n1c-2cc(Cl)c1Cl (stereo not drawn) | 0.472% (inactive)
15 | COc1ccc2[nH]c3c(c2c1)CCN1C[C@H]2C[C@@H](OC(=O)c4cc(OC)c(OC)c(OC)c4)[C@H](OC)[C@@H](OC)[C@H]2C[C@H]31 | -8.26% (inactive)
16 | CC(C)=CC[C@H]1C[C@@]2(CC=C(C)C)C(=O)[C@](CC=C(C)C)(C(=O)C(C(=O)c3ccccc3)=C2O)C1(C)C | 1.37% (inactive)
17 | C[C@]12CC[C@]3(C1)[C@H](CC2=O)C[C@@H](OC(=O)c1ccccc1)[C@H]1[C@](C)(C(=O)O)CCC[C@@]13C | -1.24% (inactive)
18 | CC(=O)O[C@H]1c2ccccc2-c2c3c(cc4c2[C@@H]1N(C(C)=O)CC4)OCO3 | 0.101% (inactive)
19 | C=C[C@](Cl)(CBr)CCC=C(C)C | 1.25% (inactive)

Row | Compound | activity change, negative = inhibition
20 | C=C1CC[C@@H](Br)C(C)(C)[C@]12CC=C(C)C(=O)C2 | -2.91% (inactive)
21 | COc1cc2c(cc1OC)[C@@H](c1ccc3c(c1)OCO3)C(C)C(C)C2=O (stereo partly drawn) | 4.18% (inactive)
22 | C[C@H]1C=C[C@H]2CCCC[C@@H]2[C@H]1C(=O)[C@H]1CC2=C(C(=O)O)CCN2C1=O | 1.68% (inactive)
23 | C/C(=C\[C@H](C)C(=O)/C=C/CC1CC(=O)NC(=O)C1)[C@@H]1OC(=O)/C=C/CC/C=C/C[C@@H](O)[C@@H]1C | 2.64% (inactive)
24 | CC(C)[C@]12CC[C@@]3(C)[C@H](C)CC[C@H](O)[C@@]3(CC1)c1cc3c(cc12)[nH]c1ccccc13 | -9.06% (inactive)
25 | C/C=C1/CN2C3CC1C1C=CC(=O)N4c5ccccc5[C@@]3(C[C@@H]2C2=C[C@H]3C5CC6N(CC[C@@]67c6ccccc6N(C2=O)[C@@H]37)C/C5=C/C)[C@H]14 (stereo partly drawn) | -15.6% (inactive)
26 | CC(C)=CCC[C@]12c3cc4c(cc3CC[C@@]1(C)[C@H](C)CC[C@@H]2O)[nH]c1ccccc14 | -5.23% (inactive)
27 | Oc1ccc(C2Oc3cc(O)c4c(c3[C@@H]2c2cc(O)cc(O)c2)[C@H]2C(c3ccc(O)cc3)c3c(O)cc5c(c3[C@H]2C4c2ccc(O)cc2)[C@H](c2cc(O)cc(O)c2)C(c2ccc(O)cc2)O5)cc1 (stereo partly drawn) | -11.6% (inactive)
28 | COc1cc(O)c(C(=O)[C@@H]2[C@H](CC=C(C)C)C(C)=CC[C@H]2c2ccccc2)c(O)c1 | 6.21% (inactive)
29 | C=C(C)CC[C@H](Cc1c(O)cc(O)c2c1O[C@H](c1ccc(O)cc1)CC2=O)C(=C)C | 8.74% (inactive)
30 | COc1cc(/C=C/C(=O)OC[C@@H](Cc2ccc(O)c(OC)c2)[C@@H](COC(=O)/C=C/c2ccc(O)c(OC)c2)Cc2ccc(O)c(OC)c2)ccc1O | -7.39% (inactive)
31 | C=CC(CCCCC)C1C(=O)NC(=O)C1C(=O)C1C2C(C)CC(C(=O)O)CC2CC1(O)C(=O)/C=C/C (stereo not drawn) | -2.25% (inactive)
32 | C[C@]12CCC[C@](C)(C(=O)O)[C@@H]1CC[C@@]1(C)c3cocc3CC[C@H]21 | 4.08% (inactive)
33 | COc1c(O)cc2c(c1O)C(=O)c1c(coc1C)C2=O | -14.2% (inactive)
34 | CC(C)C[C@@H]1c2c(O)c(C=O)c(O)c(C=O)c2O[C@]2(C)C=C[C@@H](C(C)C)C[C@H]12 | 4.55% (inactive)
35 | COc1cc2c(c(O)c1O)C(=O)c1c(coc1C)C2=O | -15.6% (inactive)
36 | CO[C@H]1[C@@H](OC(=O)/C(C)=C\[C@@H]2O[C@@H]2[C@H]2O[C@H]2C)[C@H](O)[C@H](OCC23C[C@@H]4[C@H](C)CC[C@H]4C4(C=O)CC2C=C(C(C)C)C34C(=O)O)O[C@@H]1C (stereo partly drawn) | 0.0963% (inactive)
37 | C/C=C/C1C=CC2CC(C)CC(C)C2C1C(=O)CC(=O)NC(CO)C/C=C/CCCCC (stereo not drawn) | -4.76% (inactive)
38 | CC[C@H]1[C@H](C)[C@H](c2cc(OC)c(OC)cc2OC)[C@@H](C)[C@H](c2cc(OC)c(OC)cc2OC)[C@@]12C=C(OC)C(=O)C=C2OC | -3.14% (inactive)
